Results filed as inconclusive are left out. Calls of active or inactive are those of the source. Unless noted, calls follow the shape of the dose curve; as a rule, active = well fitted curve in the direction sought with a large enough effect in the repeat runs; inconclusive = weak or mixed curves; inactive = no such curve, though single readings can be large; an effect the other way counts as inactive or inconclusive.
Legend:
[1] = qHTS assay to identify aromatase inhibitors - cell viability counter screen (AID 743084);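 also: cells stimulated with testosterone during compound exposure; nearly all actives have a fitted effect of over 55% in size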
[2] = biological target: Aryl hydrocarbon receptor (Homo sapiens) (UniProt P35869); assay: qHTS assay to identify small molecule that activate the aryl hydrocarbon receptor (AhR) signaling pathway (AID 743085);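 also: HG2L7.5c1 human HepG2 liver cells with stably integrated DRE-driven firefly reporter; series mostly up to about 70 µM; nearly all actives have a fitted effect of over 15% in size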
Method in brief: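 HepG2 cells (HG2L7.5c1) stably carrying a firefly luciferase reporter driven by 20 dioxin responsive elements were exposed to compound for 24 h at 37C after a 5 h settling period; luminescence rise (ONE-Glo) indicated activation.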

[3] = qHTS assay to identify small molecule that activate the aryl hydrocarbon receptor (AhR) signaling pathway - cell viability counter screen (AID 743086);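 also: HepG2 liver cells carrying the AhR DRE luciferase reporter; series mostly up to about 70 µM; nearly all actives have a fitted effect of over 45% in size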
Method in brief: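 HepG2-AhR-luc (HG2L7.5c1) cells, 4000/well, were preincubated 5 h at 37C, exposed to compound in qHTS format for 24 hr at 37C, then given CellTiter-Fluor for 30 min; viability was read as fluorescence in the reporter wells.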

[4] = biological target: Peroxisome proliferator-activated receptor gamma (Homo sapiens) (UniProt P37231); assay: qHTS assay to identify small molecule agonists of the peroxisome proliferator-activated receptor gamma (PPARg) signaling pathway (AID 743094; active = well fitted activation curve with a large enough effect in the signal ratio in the repeat runs, not every such curve was filed as active; the % refers to the signal ratio)
Method in brief: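 Following 5 h plating at 37C, PPARg-bla HEK293H cells receive compound or DMSO for 17 h; fluorescence intensity is recorded after LiveBLAzer B/G loading for 1 h at room temperature.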

[5] = biological target: Peroxisome proliferator-activated receptor gamma (Homo sapiens) (UniProt P37231); assay: qHTS assay to identify small molecule antagonists of the peroxisome proliferator-activated receptor gamma (PPARg) signaling pathway (AID 743191; calls by dose curve; also: series mostly up to about 63 µM; nearly all actives have a fitted effect of over 30% in size)
Method in brief: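 GeneBLAzer PPARg UAS-bla HEK293H cells carrying a UAS-driven beta-lactamase reporter were plated at 3000 cells/well, preincubated 5 h at 37C, then given compound for 17 h at 37C; LiveBLAzer B/G FRET substrate was read after 1 h at room temperature.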

[6] = qHTS assay to identify small molecule antagonists of the peroxisome proliferator-activated receptor gamma (PPARg) signaling pathway - cell viability counter screen (AID 743194); also: nearly all actives have a fitted effect of over 55% in size
Method in brief: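 PPARg-UAS-bla HEK293H cells were plated, rested 5 h at 37 C, then treated with compounds plus rosiglitazone (50 nM final) for 17 h at 37 C; viability was then read by CellTiter-Glo luminescence after 30 min at room temperature.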

[7] = qHTS assay for small molecule agonists of the antioxidant response element (ARE) signaling pathway (AID 743202; active = well fitted activation curve with a large enough effect in the signal ratio in the repeat runs, not every such curve was filed as active; the % refers to the signal ratio)
Method in brief: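 Compounds delivered in DMSO to ARE-bla HepG2 cells (2,000 cells/well, pre-incubated 5 h) and left 16 h at 37 C. LiveBLAzer B/G FRET substrate then added for 2 h at RT before fluorescence reading.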

[8] = qHTS assay for small molecule agonists of the antioxidant response element (ARE) signaling pathway - cell viability counter screen (AID 743203; calls by dose curve; also: nearly all actives have a fitted effect of over 55% in size)
Method in brief: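 Compounds in DMSO were pinned onto ARE-bla HepG2 cells plated 5 hrs earlier at 2,000 cells/well. Sixteen hours later at 37C/5% CO2, CellTiter-Glo was added and luminescence measured after 30 min at room temperature.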

[9] = qHTS assay for small molecule activators of the heat shock response signaling pathway - cell viability counter screen (AID 743209); also: nearly all actives have a fitted effect of over 50% in size
Method in brief: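 Counter screen for cytotoxicity in HeLa HSE-bla reporter cells. Treatment was 5 h at 37 C; viability was detected by luminescent ATP assay (CellTiter-Glo) in the same wells as the beta-lactamase read.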

[10] = qHTS assay for small molecule activators of the heat shock response signaling pathway (AID 743210; active = well fitted activation curve with a large enough effect in the signal ratio in the repeat runs, with a control signal flat, not every such curve was filed as active; the % refers to the signal ratio;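 also: HeLa cells with beta-lactamase reporter driven by heat shock elements; series mostly up to about 63 µM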)
Method in brief: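 Reporter gene assay: HeLa cells stably bearing an HSE-bla construct, compound treatment 5 h at 37 C, LiveBLAzer substrate 2.5 h at RT, fluorescence intensity.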

[11] = qHTS assay to identify small molecule agonists of the peroxisome proliferator-activated receptor delta (PPARd) signaling pathway - cell viability counter screen (AID 743211); also: nearly all actives have a fitted effect of over 55% in size
Method in brief: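 PPARd-bla HEK293H cells (UAS-beta-lactamase reporter) were treated with compounds for 17 h at 37 C. Viability was then read in the same wells by CellTiter-Glo luminescence after 30 min at room temperature.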

[12] = qHTS assay to identify small molecule antagonists of the peroxisome proliferator-activated receptor delta (PPARd) signaling pathway - cell viability counter screen (AID 743213); also: nearly all actives have a fitted effect of over 50% in size
Method in brief: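 Luminescence from CellTiter-Glo, added after the bla read and incubated 30 min at room temperature, gives viability of HEK293H PPARd-bla cells exposed to compounds for 17 h at 37 C with 300 nM L165041.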

[13] = biological target: Peroxisome proliferator-activated receptor delta (Homo sapiens) (UniProt Q03181); assay: qHTS assay to identify small molecule antagonists of the peroxisome proliferator-activated receptor delta (PPARd) signaling pathway (AID 743215; active = well fitted inhibition curve with a large enough effect in the signal ratio in the repeat runs, not every such curve was filed as active; the % refers to the signal ratio;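 also: cells stimulated with agonist L165041 at 300 nM final during compound exposure; series mostly up to about 62 µM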)
Method in brief: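 With L165041 present at 300 nM final, compounds were incubated 17 h at 37 C on PPARd UAS-bla HEK293H cells. A FRET-based beta-lactamase substrate was then applied for 2 h at room temperature and fluorescence intensity recorded.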

[14] = qHTS assay to identify small molecule agonists of the farnesoid-X-receptor (FXR) signaling pathway - cell viability counter screen (AID 743218); also: nearly all actives have a fitted effect of over 45% in size
Method in brief: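 After 16 h at 37 C with test compounds, FXR-bla HEK 293T cells were given LiveBLAzer B/G substrate for 2 h at RT and then CellTiter-Glo; luminescence was taken after 30 min.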

[15] = qHTS assay to identify small molecule antagonists of the farnesoid-X-receptor (FXR) signaling pathway - cell viability counter screen (AID 743221; active = well fitted cell-killing curve with a large enough effect in the repeat runs, not every such curve was filed as active; also: nearly all actives have a fitted effect of over 50% in size)
Method in brief: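 FXR-UAS-bla HEK 293T cells were treated with test compounds plus chenodeoxycholic acid (50 uM final) for 16 h at 37 C. Cell viability in the same wells was then read as CellTiter-Glo luminescence after 30 min at room temperature.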

[16] = biological target: Vitamin D3 receptor (Homo sapiens) (UniProt P11473); assay: qHTS assay to identify small molecule agonists of the vitamin D receptor (VDR) signaling pathway (AID 743222; calls by dose curve)
Method in brief: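 VDR-bla cells were seeded, left 4 h, treated with compounds in DMSO for 16 h, incubated 2 h at RT with B/G FRET substrate, and read for fluorescence.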

[17] = biological target: Vitamin D3 receptor (Homo sapiens) (UniProt P11473); assay: qHTS assay to identify small molecule antagonists of the vitamin D receptor (VDR) signaling pathway (AID 743223; active = well fitted inhibition curve with a large enough effect in the signal ratio in the repeat runs, not every such curve was filed as active; the % refers to the signal ratio)
Method in brief: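 VDR-bla cells were plated, incubated 4 h at 37C, then given compound and 1alpha,25-dihydroxyvitamin D3 (3 nM final). After 16 h at 37C, LiveBLAzer B/G FRET substrate was added for 2 h at room temperature and fluorescence read.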

[18] = biological target: Peroxisome proliferator-activated receptor delta (Homo sapiens) (UniProt Q03181); assay: qHTS assay to identify small molecule agonists of the peroxisome proliferator-activated receptor delta (PPARd) signaling pathway (AID 743212; calls by dose curve)
Method in brief: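 A PPARd-bla HEK293H line with beta-lactamase under an Upstream Activator Sequence is treated with compounds at 37 C. Substrate loading for 2 h at room temperature precedes the fluorescence measurement.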

[19] = biological target: Bile acid receptor (Homo sapiens) (UniProt Q96RI1); assay: qHTS assay to identify small molecule antagonists of the farnesoid-X-receptor (FXR) signaling pathway (AID 743217; active = well fitted inhibition curve with a large enough effect in the signal ratio in the repeat runs, not every such curve was filed as active; the % refers to the signal ratio)
Method in brief: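 In this cell-based antagonist screen, inhibition of CDCA-driven (50 uM final) UAS-beta-lactamase expression in HEK 293T cells was measured by FRET fluorescence following 16 h compound exposure at 37 °C.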

[20] = biological target: Bile acid receptor (Homo sapiens) (UniProt Q96RI1); assay: qHTS assay to identify small molecule agonists of the farnesoid-X-receptor (FXR) signaling pathway (AID 743220; active = well fitted activation curve with a large enough effect in the signal ratio in the repeat runs, not every such curve was filed as active; the % refers to the signal ratio)
Method in brief: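 Beta-lactamase reporter under UAS control in GeneBLAzer FXR HEK 293T cells (5000/well) measured with LiveBLAzer FRET substrate after 2 h at room temperature. Compound exposure lasted 16 h at 37C.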

Measured: Potency

Chain of Aryl hydrocarbon receptor (Homo sapiens) (P35869 whole entry, looked up): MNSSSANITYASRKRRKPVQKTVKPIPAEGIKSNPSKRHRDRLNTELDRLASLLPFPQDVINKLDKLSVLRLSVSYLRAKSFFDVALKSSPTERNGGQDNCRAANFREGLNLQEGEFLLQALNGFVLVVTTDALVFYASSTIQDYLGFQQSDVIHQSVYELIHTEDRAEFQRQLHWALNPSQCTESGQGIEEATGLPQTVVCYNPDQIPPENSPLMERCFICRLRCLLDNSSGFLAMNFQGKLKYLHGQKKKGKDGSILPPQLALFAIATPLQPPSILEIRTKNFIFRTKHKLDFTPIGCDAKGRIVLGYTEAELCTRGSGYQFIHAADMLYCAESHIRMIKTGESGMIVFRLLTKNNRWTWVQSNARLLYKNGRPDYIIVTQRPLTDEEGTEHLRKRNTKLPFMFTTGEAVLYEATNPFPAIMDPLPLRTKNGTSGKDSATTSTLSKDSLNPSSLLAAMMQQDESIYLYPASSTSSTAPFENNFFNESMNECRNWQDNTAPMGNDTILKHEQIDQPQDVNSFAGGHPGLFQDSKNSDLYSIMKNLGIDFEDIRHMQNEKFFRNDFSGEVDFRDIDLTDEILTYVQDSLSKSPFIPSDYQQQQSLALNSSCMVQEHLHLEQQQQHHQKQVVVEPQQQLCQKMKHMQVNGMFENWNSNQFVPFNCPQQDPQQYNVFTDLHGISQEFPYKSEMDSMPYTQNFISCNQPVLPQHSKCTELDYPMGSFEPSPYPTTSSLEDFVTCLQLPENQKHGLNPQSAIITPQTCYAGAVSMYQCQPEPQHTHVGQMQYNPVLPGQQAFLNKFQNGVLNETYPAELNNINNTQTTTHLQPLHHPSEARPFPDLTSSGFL
Chain of Peroxisome proliferator-activated receptor gamma (Homo sapiens) (P37231 whole entry, looked up): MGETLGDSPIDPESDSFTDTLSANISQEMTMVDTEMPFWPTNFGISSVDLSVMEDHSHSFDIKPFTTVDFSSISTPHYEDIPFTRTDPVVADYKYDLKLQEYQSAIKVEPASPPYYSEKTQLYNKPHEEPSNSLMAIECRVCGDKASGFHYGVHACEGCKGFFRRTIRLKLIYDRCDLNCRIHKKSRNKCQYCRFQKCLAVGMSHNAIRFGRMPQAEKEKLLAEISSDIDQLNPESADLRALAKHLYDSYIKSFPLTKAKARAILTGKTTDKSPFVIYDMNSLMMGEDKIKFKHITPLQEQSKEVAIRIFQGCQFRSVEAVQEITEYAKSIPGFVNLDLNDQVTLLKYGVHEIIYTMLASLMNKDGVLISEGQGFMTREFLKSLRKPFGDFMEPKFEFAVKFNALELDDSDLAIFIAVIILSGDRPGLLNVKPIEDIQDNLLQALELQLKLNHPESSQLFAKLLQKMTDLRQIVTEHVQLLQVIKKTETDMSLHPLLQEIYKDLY
Chain of Peroxisome proliferator-activated receptor delta (Homo sapiens) (Q03181 whole entry, looked up): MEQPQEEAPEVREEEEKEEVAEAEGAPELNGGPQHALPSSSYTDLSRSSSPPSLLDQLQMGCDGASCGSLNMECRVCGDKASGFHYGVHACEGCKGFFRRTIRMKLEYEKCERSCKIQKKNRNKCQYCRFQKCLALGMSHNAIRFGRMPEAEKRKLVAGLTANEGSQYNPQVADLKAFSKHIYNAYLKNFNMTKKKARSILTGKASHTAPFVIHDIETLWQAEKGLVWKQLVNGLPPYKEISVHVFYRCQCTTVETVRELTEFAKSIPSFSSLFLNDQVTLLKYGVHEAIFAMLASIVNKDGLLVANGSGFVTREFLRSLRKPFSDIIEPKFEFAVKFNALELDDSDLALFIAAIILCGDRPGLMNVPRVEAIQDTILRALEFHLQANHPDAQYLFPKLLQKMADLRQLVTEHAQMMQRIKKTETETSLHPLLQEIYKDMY
Chain of Vitamin D3 receptor (Homo sapiens) (P11473 whole entry, looked up): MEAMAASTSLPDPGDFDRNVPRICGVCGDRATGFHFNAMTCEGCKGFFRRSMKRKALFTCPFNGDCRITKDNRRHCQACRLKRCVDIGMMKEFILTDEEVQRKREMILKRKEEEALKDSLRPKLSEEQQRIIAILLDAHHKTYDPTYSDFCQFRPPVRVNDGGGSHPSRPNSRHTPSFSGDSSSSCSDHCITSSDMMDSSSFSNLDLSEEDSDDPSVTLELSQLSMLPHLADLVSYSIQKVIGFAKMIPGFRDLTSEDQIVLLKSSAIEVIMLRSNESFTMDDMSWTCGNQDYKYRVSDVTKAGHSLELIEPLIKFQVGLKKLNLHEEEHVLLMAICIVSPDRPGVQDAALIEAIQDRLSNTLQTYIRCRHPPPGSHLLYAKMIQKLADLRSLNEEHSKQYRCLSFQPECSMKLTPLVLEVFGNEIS
Chain of Bile acid receptor (Homo sapiens) (Q96RI1 whole entry, looked up): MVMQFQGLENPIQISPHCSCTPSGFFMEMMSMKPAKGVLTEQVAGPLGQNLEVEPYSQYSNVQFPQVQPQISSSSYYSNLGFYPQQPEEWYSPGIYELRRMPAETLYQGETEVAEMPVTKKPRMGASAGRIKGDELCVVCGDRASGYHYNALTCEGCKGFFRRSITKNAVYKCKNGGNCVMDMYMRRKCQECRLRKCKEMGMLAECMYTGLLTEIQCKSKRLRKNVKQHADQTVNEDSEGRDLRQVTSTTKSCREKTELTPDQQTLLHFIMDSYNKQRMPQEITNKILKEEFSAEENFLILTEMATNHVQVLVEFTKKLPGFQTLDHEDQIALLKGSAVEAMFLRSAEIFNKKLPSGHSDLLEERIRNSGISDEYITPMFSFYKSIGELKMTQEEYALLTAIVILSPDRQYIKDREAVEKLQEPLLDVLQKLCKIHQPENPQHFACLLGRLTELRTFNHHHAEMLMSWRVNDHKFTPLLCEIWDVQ

O=C(OC1C[C@H]2CC[C@@H](C1)[N+]21CCCC1)C(O)(c1ccccc1)c1ccccc1 (some centres not stated)
not listed: [18] | [19] | [20]
inactive: all other assays above

CCN(CCCCOC(=O)c1ccc(OC)c(OC)c1)C(C)Cc1ccc(OC)cc1 (configuration not stated)
not listed: [12] | [13] | [14] | [16] | [18] | [19] | [20]
inactive: all other assays above

Cc1c(Cl)cccc1[N+](=O)[O-]
not listed: [12] | [17]
inactive: all other assays above

O=C1C=CCCC1
not listed: [16] | [17] | [18]
inactive: all other assays above

CC1(C)C(=O)NC(=O)N1CO
not listed: [14] | [16] | [18] | [19] | [20]
inactive: all other assays above

SCCOCCOCCS
not listed: [7] | [17] | [19] | [20]
inactive: all other assays above

Cc1c(N=C=O)cccc1N=C=O
not listed: [11] | [13] | [18] | [19] | [20]
inactive: all other assays above

CCC(C)CCCC(C)(C)O (configuration not stated)
not listed: [17] | [18] | [19] | [20]
inactive: all other assays above
